# From PubChem BioAssay (NCI)
# The panel holds about 83,000 compounds, 20% with a hit somewhere; the sample as a whole holds those more often.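 The endpoint reported here, percent growth, reads 100 for growth as untreated, 0 for no net growth and -100 for all cells dead.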 A number with no mark means an inactive call. Calls of active or inactive are those of the source.
# Test system: SN12C renal
# Test: NCI-60 one-dose screen, 48 h (100 = growth as untreated, 0 = no growth, -100 = all killed)
# Settings: 10 µM unless noted
# Method: Growth inhibition of the SN12C human tumor cell line is measured as a screen for anti-cancer activity. Cells are grown in 96 well plates and exposed to the test compound for 48 hours. Compounds are tested at a single concentration, which is 10^-5 M for most compounds. The reported endpoint is percent growth (GI% or GIPRCNT), where numbers from 0 - 100% represent growth inhibition, and numbers from -100% - 0 represent cell death. For example, a value of 40 represents 60% growth inhibition. A value of 0 means no net growth occurred over the course of the experiment. A value of -40 indicates 40% of cells at the beginning of the experiment died by the end of the experiment. A value of -100 means all cells are dead at the end of the experiment.
# NCI-60 Human Tumor Cell Lines Screen was performed using the standard one-dose NCI protocol, which is described in more detail at https://dtp.cancer.gov/discovery_development/nci-60/default.htm.
# Compounds with GIPRCNT values below 10 were considered active. Activity score was based on GIPRCNT using the following formula: […]
# Score is 0 for GIPRCNT values of 100 or above, 50 for GIPRCNT values of 0, and 100 for GIPRCNT values of -100.
row,SMILES,growth
1,COc1ccc(C(=O)/C=C/C23c4ccccc4C(c4ccccc42)C2C(=O)NC(=O)C23)cc1 (stereo not given),86.9%
2,COc1ccc(OC)c(/C=C2\COc3ccc(O)cc3C2=O)c1,84.1%
3,O=C1CSC(c2ccccc2O)N1c1nnc(Cn2cnnc2)o1 (stereo not given),79.6%
4,O=C(CC12CC3CC(CC(C3)C1)C2)NCCOCCOCCOCCNC(=O)c1cc2c(o1)C(=O)c1ccccc1C2=O,-90.7% (active)
5,Cc1cc(N(CCCNc2ccnc3cc(Cl)ccc23)Cc2ccccn2)nc(N2CCCC2)n1,64.4%
6,C=C(C)[C@@H]1CC[C@@]2(C(=O)O)CC[C@]3(C)C(CCC4[C@@]5(C)CCC(OS(=O)(=O)c6ccccc6)C(C)(C)C5CC[C@]43C)C12 (stereo not given in full),62.2%
7,CCNCCNc1cc(-c2cccc(C(F)(F)F)c2)c(C#N)c2nc3ccccc3n12,-47% (active)
8,O=C1Nc2ccccc2SC1C1SC(=S)N(Cc2ccccc2)C1=O (stereo not given),99.5%
9,O=[N+]([O-])c1ccc(-c2cc3c(Nc4ccc(Sc5nc6ccccc6s5)c(Cl)c4)ncnc3s2)cc1,28.6%
10,N#C/C=C(\c1ccc([N+](=O)[O-])cc1)n1nnc2cc(Cl)c(Cl)cc21,-20.1% (active)
11,N[C@@H]1CCC[C@H]1NCCCCN1C(=O)c2cccc3cccc(c23)C1=O,73.7%
12,COC(=O)/C(=C\c1ccc(OC)cc1)C(=O)N1c2ccccc2Sc2ccccc21,71.1%
13,CCN(CC)CCCNC(=O)c1ccc(N)cc1,103%
14,O=C1N(c2ccccc2)C(=S)N[C@]12[C@H](c1ccccc1)C1CCCN1[C@]21C(=O)NC2C=CC(Cl)=C[C@H]21 (stereo not given in full),98%
15,COc1ccc(-c2cc(-c3cc(OC)ccc3O)[nH]c(=O)c2C#N)cc1,66.3%
16,N#Cc1cnn2c(-c3ccc(Cl)cc3)nc(NCCc3ccccc3)nc12,99.6%
17,COc1ccccc1C(=O)NC(=S)Nc1ccc(-c2nc3ccccc3[nH]2)cc1,46%
18,Cc1cc(N(CCCNc2ccnc3cc(Cl)ccc23)Cc2ccccn2)nc(N2CCOCC2)n1,95.6%
19,C[N+](C)(C)CCOC(OCC[N+](C)(C)C)(c1ccccc1)c1ccccc1,99.9%
20,CN1CCN(CCCOc2ccc3nc(Nc4cc(Cl)cc(Cl)c4)ccc3c2)CC1,-17.7% (active)

row,SMILES,growth
1,CCc1c(C(=O)N[C@@H]2c3cc(Cl)ccc3CC[C@@H]2O)[nH]c(C)c1C(C)=O,94.7%
2,Clc1ccc(-c2nc(NCCc3ccccc3)nc3c(NCCc4ccccc4)cnn23)cc1,80.7%
3,CN(CCC(=O)/C(=C\c1ccccc1)c1ccc(Cl)cc1)Cc1ccccc1,-9.91% (active)
4,Cn1c(NCCc2ccc(O)c(O)c2)nc2c1c(=O)n(Cc1ccc(Cl)cc1)c(=O)n2C,82.7%
5,N[C@H]1CCC[C@@H]1NCCCCN1C(=O)c2cccc3cccc(c23)C1=O,63.9%
6,O=C1CSC(c2ccc(O)cc2)N1c1nnc(Cn2cnnc2)o1 (stereo not given),85.9%
7,CC(C)(O)c1cccc(F)c1,94.7%
8,CNC=O,99.8%
9,CCOC(=O)c1c(C)nc2c(c1N)/C(=C/c1ccc(OC)cc1)C(=O)N2Cc1ccc(F)cc1,-40% (active)
10,CCCCS(=O)(=O)Oc1ccc(-c2nc(C)c(C(=O)OCC)s2)cc1C=O,57.1%
11,Clc1ccc(/C=C/c2nc(Nc3ccc(Cl)cc3)c3ccccc3n2)cc1,103%
12,Cc1cc(-c2ccccc2)cc(SC#N)[n+]1[O-],51.7%
13,CCOc1cc(N)ccc1C(=O)NCCCN(CC)CC,98.5%
14,CCCCC1COc2cccc3c(SCC(=O)N(C)c4cccc(Cl)c4)cc[n+]1c23 (stereo not given),94.4%
15,COc1cc2c(cc1OC)-c1ccc3cc4c(cc3c1N(CCN1CCCC1)C2)OCO4,-29.9% (active)
16,Clc1ccc2c(NCCCN3CCN(c4nc(N5CCOCC5)nc5ccccc45)CC3)ccnc2c1,45.9%
17,Clc1ccc(-c2nnc(Cn3ccnc3)o2)cc1,90.1%
18,Cc1ccc(S(=O)(=O)Nc2sccc2-c2nc(-c3ccccc3)no2)cc1,95.1%
19,C/C(=N\NC(=O)Cn1c(-c2ccc(S(C)(=O)=O)cc2)nc2cc(Cl)ccc21)c1ccc(Cl)cc1,84%
20,CC(C)CCC[C@@H](C)[C@H]1CCC2C3=CCC4C(=O)C=CC(=O)C4C3CC[C@@]21C (stereo not given in full),20.1%
